Measured values as given in PMC7862700, “An all-to-all approach to the identification of sequence-specific readers for epigenetic DNA modifications on cytosine”.

How the values were obtained:
Assay in all cases: DAPPL (digital affinity profiling via proximity ligation, sequencing); 10 mM Tris-HCl pH 7.5, 50 mM NaCl, 1 mM DTT, 4% glycerol, room temperature, 30 min; GST-TFs on glutathione beads, 16-mer random dsDNA library, 0.1% formaldehyde crosslink after washing; high values mean tight binding
Conditions in all cases: protein: recombinant; tags: N-terminal GST; dsDNA, one strand shown
FLI1 = biological target: T1, FLI1 (Homo sapiens, UniProt Q01543 1-452)
T1 sequence: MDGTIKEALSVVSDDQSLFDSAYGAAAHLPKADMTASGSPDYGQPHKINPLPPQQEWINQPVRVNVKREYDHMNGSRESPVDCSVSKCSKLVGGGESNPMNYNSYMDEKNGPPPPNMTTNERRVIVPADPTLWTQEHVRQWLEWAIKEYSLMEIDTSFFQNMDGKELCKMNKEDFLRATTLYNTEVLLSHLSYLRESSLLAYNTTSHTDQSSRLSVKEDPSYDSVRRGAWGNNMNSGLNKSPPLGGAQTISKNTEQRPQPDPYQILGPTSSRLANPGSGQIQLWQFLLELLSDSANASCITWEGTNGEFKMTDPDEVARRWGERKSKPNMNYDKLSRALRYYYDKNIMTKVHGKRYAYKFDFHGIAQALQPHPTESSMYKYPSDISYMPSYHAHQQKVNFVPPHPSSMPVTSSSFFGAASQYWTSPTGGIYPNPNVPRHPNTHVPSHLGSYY
How it was run: (§1)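 Pools were built from human transcription factors expressed in yeast as GST fusions, captured on glutathione beads and DNA-barcoded, along with a tag-only sample. Incubation with 200 nmole of a 16-mer random double-stranded DNA library lasted 30 min at room temperature in Tris/NaCl/DTT/glycerol buffer, and was followed by washing, 0.1% formaldehyde crosslinking, proximity ligation, PCR amplification and Illumina NextSeq500 sequencing. Binding signal is the quotient of each hexamer's read frequency for a factor and its frequency for the tag-only sample.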

GABPA = biological target: T2, GABPA (Homo sapiens, UniProt Q06546 1-454)
T2 sequence: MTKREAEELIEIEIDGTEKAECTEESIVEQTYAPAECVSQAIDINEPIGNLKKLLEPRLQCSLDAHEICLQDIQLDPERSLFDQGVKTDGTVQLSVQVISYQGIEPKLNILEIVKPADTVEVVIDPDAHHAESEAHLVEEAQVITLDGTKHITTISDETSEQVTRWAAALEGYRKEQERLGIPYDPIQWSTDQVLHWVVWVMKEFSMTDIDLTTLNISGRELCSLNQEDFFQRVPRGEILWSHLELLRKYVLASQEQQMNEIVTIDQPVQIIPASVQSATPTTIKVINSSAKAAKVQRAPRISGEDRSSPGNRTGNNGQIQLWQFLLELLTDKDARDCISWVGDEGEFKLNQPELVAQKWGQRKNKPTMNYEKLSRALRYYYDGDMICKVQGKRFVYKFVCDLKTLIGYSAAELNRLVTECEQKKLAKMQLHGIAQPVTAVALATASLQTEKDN
How it was run: as §1

ERG = biological target: T3, ERG (Homo sapiens, UniProt P11308 1-479)
T3 sequence: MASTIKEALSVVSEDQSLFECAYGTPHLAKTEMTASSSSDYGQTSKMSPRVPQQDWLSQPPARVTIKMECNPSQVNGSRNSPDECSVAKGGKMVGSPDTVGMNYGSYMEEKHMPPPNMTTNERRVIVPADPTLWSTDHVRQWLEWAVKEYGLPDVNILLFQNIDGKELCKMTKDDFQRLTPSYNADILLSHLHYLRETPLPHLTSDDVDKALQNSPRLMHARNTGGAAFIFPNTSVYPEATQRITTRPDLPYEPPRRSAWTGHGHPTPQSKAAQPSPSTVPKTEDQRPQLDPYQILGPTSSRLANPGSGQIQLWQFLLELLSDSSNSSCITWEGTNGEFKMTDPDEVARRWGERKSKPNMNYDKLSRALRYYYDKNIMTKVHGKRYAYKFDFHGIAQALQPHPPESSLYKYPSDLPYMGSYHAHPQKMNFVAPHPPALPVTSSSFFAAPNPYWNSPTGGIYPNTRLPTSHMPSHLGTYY
How it was run: as §1

ELF1 = ELF1 (Homo sapiens, UniProt P32519 1-619)
Sequence of ELF1 (P32519 whole entry): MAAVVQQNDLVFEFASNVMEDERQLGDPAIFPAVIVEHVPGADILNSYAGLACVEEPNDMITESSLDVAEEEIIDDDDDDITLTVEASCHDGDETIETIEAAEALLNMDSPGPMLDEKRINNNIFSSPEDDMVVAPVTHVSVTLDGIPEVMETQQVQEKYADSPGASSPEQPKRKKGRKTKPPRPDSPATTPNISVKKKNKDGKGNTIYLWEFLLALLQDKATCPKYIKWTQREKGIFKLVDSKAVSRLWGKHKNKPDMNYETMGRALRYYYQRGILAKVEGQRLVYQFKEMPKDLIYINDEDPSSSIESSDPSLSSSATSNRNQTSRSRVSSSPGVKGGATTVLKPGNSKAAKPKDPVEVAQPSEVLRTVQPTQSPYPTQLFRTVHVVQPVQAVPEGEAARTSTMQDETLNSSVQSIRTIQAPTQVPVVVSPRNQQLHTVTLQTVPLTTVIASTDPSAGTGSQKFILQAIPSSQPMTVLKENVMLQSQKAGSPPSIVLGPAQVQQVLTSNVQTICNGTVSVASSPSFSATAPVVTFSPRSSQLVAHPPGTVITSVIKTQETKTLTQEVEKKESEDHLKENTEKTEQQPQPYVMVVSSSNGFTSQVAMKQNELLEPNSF
How it was run: as §1

SPIB = SPIB (Homo sapiens, UniProt Q01892 1-262)
Sequence of SPIB (Q01892 whole entry): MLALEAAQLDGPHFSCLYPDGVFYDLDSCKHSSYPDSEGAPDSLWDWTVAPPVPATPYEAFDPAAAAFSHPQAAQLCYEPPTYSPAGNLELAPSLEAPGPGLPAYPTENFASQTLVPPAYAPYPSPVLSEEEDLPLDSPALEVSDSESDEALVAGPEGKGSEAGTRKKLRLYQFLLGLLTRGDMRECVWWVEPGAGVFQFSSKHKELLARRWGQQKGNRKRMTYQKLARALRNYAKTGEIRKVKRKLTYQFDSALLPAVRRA
How it was run: as §1

ELK3 = biological target: T4, ELK3 (Homo sapiens, UniProt P41970 1-407)
T4 sequence: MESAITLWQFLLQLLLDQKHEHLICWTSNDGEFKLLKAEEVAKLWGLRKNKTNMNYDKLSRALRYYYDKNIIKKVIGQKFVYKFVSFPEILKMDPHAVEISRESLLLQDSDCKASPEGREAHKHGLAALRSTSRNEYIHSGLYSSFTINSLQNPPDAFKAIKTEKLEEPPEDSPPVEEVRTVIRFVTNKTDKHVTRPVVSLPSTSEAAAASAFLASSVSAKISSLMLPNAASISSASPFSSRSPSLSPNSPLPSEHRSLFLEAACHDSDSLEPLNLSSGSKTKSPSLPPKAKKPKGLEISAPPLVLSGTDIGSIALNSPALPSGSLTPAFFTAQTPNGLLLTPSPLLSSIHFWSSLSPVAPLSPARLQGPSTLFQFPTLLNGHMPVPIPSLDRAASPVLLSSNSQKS
How it was run: as §1

ETV5 = ETV5 (Homo sapiens, UniProt P41161 1-510)
Sequence of ETV5 (P41161 whole entry): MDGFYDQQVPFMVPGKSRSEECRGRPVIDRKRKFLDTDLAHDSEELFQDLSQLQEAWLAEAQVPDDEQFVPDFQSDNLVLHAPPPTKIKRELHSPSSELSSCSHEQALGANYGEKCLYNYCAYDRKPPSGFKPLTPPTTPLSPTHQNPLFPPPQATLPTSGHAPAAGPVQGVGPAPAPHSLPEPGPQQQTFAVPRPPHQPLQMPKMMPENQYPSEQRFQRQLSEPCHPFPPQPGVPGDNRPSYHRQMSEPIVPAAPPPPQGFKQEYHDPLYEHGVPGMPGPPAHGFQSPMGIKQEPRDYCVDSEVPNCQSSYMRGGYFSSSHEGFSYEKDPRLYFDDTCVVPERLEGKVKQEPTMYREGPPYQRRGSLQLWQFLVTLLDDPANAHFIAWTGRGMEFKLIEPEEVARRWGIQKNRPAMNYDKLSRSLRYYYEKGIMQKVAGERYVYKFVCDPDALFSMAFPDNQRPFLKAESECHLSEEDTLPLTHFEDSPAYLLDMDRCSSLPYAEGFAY
How it was run: as §1

ELF4 = ELF4 (Homo sapiens, UniProt Q99607 1-663)
Sequence of ELF4 (Q99607 whole entry): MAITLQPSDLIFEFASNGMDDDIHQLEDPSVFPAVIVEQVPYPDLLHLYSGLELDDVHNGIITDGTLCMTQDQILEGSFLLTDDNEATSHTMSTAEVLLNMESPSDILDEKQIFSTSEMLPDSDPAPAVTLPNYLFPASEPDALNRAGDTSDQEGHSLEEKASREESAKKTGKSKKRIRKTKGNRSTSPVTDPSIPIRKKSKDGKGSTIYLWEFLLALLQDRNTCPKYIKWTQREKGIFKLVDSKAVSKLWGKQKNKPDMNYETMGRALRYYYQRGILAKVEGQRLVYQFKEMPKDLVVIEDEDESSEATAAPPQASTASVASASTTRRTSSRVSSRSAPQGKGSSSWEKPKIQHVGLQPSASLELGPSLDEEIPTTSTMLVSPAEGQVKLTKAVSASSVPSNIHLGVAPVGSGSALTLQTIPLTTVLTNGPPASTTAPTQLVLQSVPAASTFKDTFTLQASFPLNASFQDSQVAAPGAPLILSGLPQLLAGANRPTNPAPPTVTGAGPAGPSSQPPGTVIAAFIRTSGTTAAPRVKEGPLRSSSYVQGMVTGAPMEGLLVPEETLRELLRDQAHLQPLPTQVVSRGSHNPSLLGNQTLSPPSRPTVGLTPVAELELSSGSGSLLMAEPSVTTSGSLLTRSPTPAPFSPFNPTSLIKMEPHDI
How it was run: as §1

ETV2 = biological target: T5, ETV2 (Homo sapiens, UniProt O00321 1-342)
T5 sequence: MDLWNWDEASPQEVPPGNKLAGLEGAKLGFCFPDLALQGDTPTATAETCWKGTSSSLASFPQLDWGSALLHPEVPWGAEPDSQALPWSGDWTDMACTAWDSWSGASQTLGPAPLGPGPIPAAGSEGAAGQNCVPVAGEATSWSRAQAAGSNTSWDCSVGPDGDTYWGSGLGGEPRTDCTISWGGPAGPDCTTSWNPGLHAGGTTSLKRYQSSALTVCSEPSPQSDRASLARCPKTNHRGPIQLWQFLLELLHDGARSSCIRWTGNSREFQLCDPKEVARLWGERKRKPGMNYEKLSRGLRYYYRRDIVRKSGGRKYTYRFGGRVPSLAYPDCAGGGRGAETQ
How it was run: as §1

ELF3 = biological target: T6, ELF3 (Homo sapiens, UniProt P78545 1-371)
T6 sequence: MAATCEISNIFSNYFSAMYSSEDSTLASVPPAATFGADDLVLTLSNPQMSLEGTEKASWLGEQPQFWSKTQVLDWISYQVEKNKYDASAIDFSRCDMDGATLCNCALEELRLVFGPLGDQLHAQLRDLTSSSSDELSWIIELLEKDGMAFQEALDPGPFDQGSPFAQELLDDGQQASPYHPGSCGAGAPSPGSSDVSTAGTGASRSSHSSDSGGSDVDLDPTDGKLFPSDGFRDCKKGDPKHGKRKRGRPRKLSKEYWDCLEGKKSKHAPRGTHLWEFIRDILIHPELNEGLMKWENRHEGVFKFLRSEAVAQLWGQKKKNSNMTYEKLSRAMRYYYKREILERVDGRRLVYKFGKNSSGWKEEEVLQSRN
How it was run: as §1

ETV1 = ETV1 (Homo sapiens, UniProt P50549 1-477)
Sequence of ETV1 (P50549 whole entry): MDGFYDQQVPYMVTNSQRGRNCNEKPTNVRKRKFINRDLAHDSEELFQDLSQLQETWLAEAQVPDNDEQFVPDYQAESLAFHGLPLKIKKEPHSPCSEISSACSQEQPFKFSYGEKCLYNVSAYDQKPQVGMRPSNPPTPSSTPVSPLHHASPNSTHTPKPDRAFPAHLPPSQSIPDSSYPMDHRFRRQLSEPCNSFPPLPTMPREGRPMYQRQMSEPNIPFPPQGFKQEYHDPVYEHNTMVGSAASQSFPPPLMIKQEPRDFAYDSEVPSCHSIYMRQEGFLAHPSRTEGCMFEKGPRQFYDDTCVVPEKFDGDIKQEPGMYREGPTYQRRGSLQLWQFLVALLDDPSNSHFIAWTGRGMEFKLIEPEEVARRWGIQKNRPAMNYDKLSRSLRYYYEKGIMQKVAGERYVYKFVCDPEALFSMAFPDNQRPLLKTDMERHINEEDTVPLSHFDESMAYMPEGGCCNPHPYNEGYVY
How it was run: as §1

ETV7 = biological target: T7, ETV7 (Homo sapiens, UniProt Q9Y603 1-341)
T7 sequence: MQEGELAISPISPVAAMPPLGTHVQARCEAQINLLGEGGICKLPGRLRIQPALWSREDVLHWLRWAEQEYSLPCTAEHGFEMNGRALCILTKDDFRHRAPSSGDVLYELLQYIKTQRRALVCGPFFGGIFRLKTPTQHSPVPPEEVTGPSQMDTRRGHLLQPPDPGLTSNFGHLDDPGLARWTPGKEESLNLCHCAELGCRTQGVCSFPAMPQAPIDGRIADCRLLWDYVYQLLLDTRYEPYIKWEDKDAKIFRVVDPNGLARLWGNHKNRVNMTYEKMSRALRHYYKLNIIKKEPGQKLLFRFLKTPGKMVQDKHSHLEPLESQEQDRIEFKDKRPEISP
How it was run: as §1

In the case of TACGGT, the binding signal (FLI1) is reported as 1.01 fold enrichment (6-mer frequency, TF over GST control), the binding signal (GABPA) is reported as 1.02 fold enrichment (6-mer frequency, TF over GST control) and the binding signal (ERG) is reported as 1.02 fold enrichment (6-mer frequency, TF over GST control). For the same sequence, the binding signal (ELF1) was 1.01 fold enrichment (6-mer frequency, TF over GST control), the binding signal (SPIB) was 1.02 fold enrichment (6-mer frequency, TF over GST control) and the binding signal (ELK3) was 1.11 fold enrichment (6-mer frequency, TF over GST control). The binding signal (ETV5) was 1.04 fold enrichment (6-mer frequency, TF over GST control), the binding signal (ELF4) was 1.05 fold enrichment (6-mer frequency, TF over GST control) and the binding signal (ETV2) was 1.07 fold enrichment (6-mer frequency, TF over GST control). The binding signal (ELF3) was 1.11 fold enrichment (6-mer frequency, TF over GST control), the binding signal (ETV1) was 1.01 fold enrichment (6-mer frequency, TF over GST control) and the binding signal (ETV7) was 1.08 fold enrichment (6-mer frequency, TF over GST control).
